Experimental data taken from PMC5540273 (PLoS ONE, 2017).

System: T1, CDC2L5
T1 construct: gene CDK13
Settings: concentration: 1 μM, replicates: in singlicate; n = 1
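Also: KINOMEscan kinase panel screen.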

Row | SMILES | %Inh [%]
1 | N#Cc1cnc2cc(-c3cnc(CNCCN4CCOCC4)s3)ccc2c1Nc1ccc(Oc2ccccc2)cc1 [GW664114] | 0
2 | COc1cccc2c(-c3ccncc3)c(-c3ccc(F)cc3)nn12 [GW468513] | 0
3 | COc1cccc(NC(=O)NCCNc2ccnc(Nc3ccc(F)cc3)n2)c1 [GSK1379879] | 0
4 | Nc1ncc(-c2ccc3nccc(-c4ccncc4)c3c2)cc1S(=O)(=O)N1CCCCC1 [GSK1693850] | 0

System: T2, CDK11
T2 construct: gene CDK19
Settings: concentration: 1 μM, replicates: in singlicate; n = 1

Row | SMILES | %Inh [%]
5 | O=C(Nc1n[nH]c2nc(-c3ccccc3O)ccc12)C1CC1 [SB-711880] | 0
6 | N#CC1(c2cccc(C(=O)Nc3cccc(Oc4ccc5nc(NC(=O)C6CC6)sc5n4)c3)c2)CC1 | 24
7 | Cl.Cl.NCC(NC(=O)c1cc(-c2cccnc2)c(-c2ccnc3[nH]ccc23)s1)c1ccccc1 (centres unmarked) [GSK1323434] | 8
8 | COc1cccc(C2=C(Nc3cccc(O)c3)C(=O)NC2=O)c1 [SB-390771] | 0
9 | Fc1cc(Cl)ccc1Nc1ccnc2cc(-c3ccc(CN4CCSCC4)o3)ccc12 [GW560106] | 1
10 | O=C(O)C(F)(F)F.O=c1[nH]ccc2nc(N[C@@H]3CCNC3)nc(Nc3ccc4c(c3)S(=O)(=O)CC4)c12 [GSK2181306] | 0
11 | Cc1ccccc1CC(=O)N1CCc2cc(-c3cn(C)c4ncnc(N)c34)ccc21 [GSK2603346] | 81
12 | O=C(Nc1n[nH]c2nc(-c3ccccc3)ccc12)C1CC1 [SB-708999] | 0
13 | CN(c1ccc(NC(=O)Nc2cccc(Cl)c2)cc1)c1ccnc(N)n1.Cl [GW830707] | 77
14 | CN(C)CCOc1ccc(-c2cc(-c3ccc(Cl)c(O)c3)c(-c3ccncc3)[nH]2)cc1.Cl.Cl [SB-684387] | 6
15 | Cc1ccc(Nc2ccnc(Nc3ccc(C)c(F)c3)n2)cc1O.Cl [GW582868] | 6
16 | CN(c1ccc(NC(=O)N2CCN(CCCN3CCOCC3)CC2)cc1)c1ccnc(Nc2ccc(CS(C)(=O)=O)cc2)n1.Cl [GW830899] | 0
17 | Nc1ncnc2scc(-c3ccc(NC(=O)Cc4cc(F)ccc4F)cc3)c12.O=C(O)C(F)(F)F [SB-731254-M] | 99
18 | CC(C)c1nc(-c2cccc(NS(=O)(=O)c3c(F)cccc3F)c2)c(-c2ccnc(Nc3ccc(N4CCOCC4)nc3)n2)s1.Cl [GSK1723980] | 0
19 | Cl.N#CCc1ccc(Nc2nccc(Nc3ccc(Oc4ccccc4)cc3)n2)cc1 [GW639905] | 0
20 | CNc1nccc(-c2ccc3c(N)n[nH]c3c2)n1 [GSK2206003] | 0
21 | COC(=O)Nc1nc2ccc(Oc3ccc(NC(=O)Nc4cc(C(F)(F)F)ccc4F)cc3)cc2[nH]1.Cl [GW654607] | 87
22 | O=C(O)C(F)(F)F.O=c1[nH]ccc2nc(N[C@@H]3CCNC3)nc(Nc3cc(Cl)cc(Cl)c3)c12 [GSK2188764] | 2
23 | Cl.O=C(Nc1ccc(Oc2ccc3[nH]c(NC(=O)c4ccco4)nc3c2)cc1)Nc1cc(C(F)(F)F)ccc1F [GW683134] | 88

Row | SMILES | %Inh [%]
24 | c1ccc(Oc2ccc(Nc3ccnc4cc(-c5ccc(CN6CCCCC6)o5)ccc34)cc2)nc1 [GW567143] | 0
25 | NCCC(NC(=O)c1cc(Br)c(-c2ccnc3[nH]ccc23)s1)c1ccccc1.O=C(O)C(F)(F)F.O=C(O)C(F)(F)F (centres unmarked) [GSK1307810] | 58
26 | COc1ccc(NC(=O)c2ccoc2)cc1-c1ccc(C(=O)NCC2CC2)cc1 [GW810437] | 11
27 | CCn1c(-c2nonc2N)nc2c(-c3ccccc3)ncc(OCCCN)c21.O=C(O)C(F)(F)F.O=C(O)C(F)(F)F [GSK260205] | 0
28 | CS(=O)(=O)c1cccc(CNc2nc(Nc3ccc4c(c3)CCC(=O)N4)ncc2C(F)(F)F)c1 | 0
29 | O=C(Nc1c(F)cccc1F)c1cc(C(=O)c2ccccc2F)c[nH]1 [GSK1326180] | 6
30 | O=C(Nc1n[nH]c2nc(-c3cccc(O)c3)ccc12)C1CC1 [SB-711805] | 0
31 | Cc1ccc(O)cc1Nc1ccnc2ccc(C(C)(C)C)cc12 [GW856805] | 21
32 | Cc1cccc(Nc2nc(NCCN)ncc2C(N)=O)c1 [GSK1292139] | 0
33 | Cn1cc(-c2ccc3c(c2)CCN3C(=O)Cc2cc(F)cc(C(F)(F)F)c2)c2c(N)ncnc21 [GSK2635225] | 95.2
34 | Cn1cc(-c2cnc(N)c3c(-c4ccc5c(c4)CCN5C(=O)Cc4ccccc4)csc23)cn1 [GSK2593074] | 18
35 | CC(C)c1nc(-c2ccc(F)c(NS(=O)(=O)c3c(F)cccc3F)c2)c(-c2ccnc(Nc3ccc(N4CCOCC4)nc3)n2)s1 [GSK1804250] | 2
36 | CC(C)NCC(Cc1ccccc1)NC(=O)c1cc(Br)c(-c2ccnc3[nH]ccc23)s1.Cl.Cl (centres unmarked) [GSK1383281] | 31
37 | COc1cccc(CC(=O)N2CCc3cc(-c4cn(C)c5ncnc(N)c45)ccc32)c1 [GSK2608899] | 98.4
38 | N#Cc1cnc2cc(-c3cnc(CNCCN4CCOCC4)s3)ccc2c1Nc1ccc(Oc2ccccc2)cc1 [GW664114] | 0
39 | COc1cccc2c(-c3ccncc3)c(-c3ccc(F)cc3)nn12 [GW468513] | 8
40 | COc1cccc(NC(=O)NCCNc2ccnc(Nc3ccc(F)cc3)n2)c1 [GSK1379879] | 22
41 | Nc1ncc(-c2ccc3nccc(-c4ccncc4)c3c2)cc1S(=O)(=O)N1CCCCC1 [GSK1693850] | 73
